Data from PubChem BioAssay (NCATS).
Values joined by “and” are separate entries in the source; they are usually repeats but may differ in a detail not shown here. Equal entries are not always repeated. Inconclusive results are not listed. Active and inactive are the calls of the source. Unless noted, calls follow the shape of the dose curve; as a rule, active = well fitted cell-killing curve with a large enough effect; inconclusive = small, poorly fitted or top-dose-only effect; inactive = flat fitted curve, though single readings scatter.

Experiments:
[1] = Cell Viability - LYMP2-002 (AID 977);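 also: series mostly up to about 92 µM; plate controls were DMSO only for no effect and 92 µM tetraoctylammonium bromide for full effect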
Method in brief: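 Luminescent ATP readout (CellTiter-Glo, 30 min room temperature) after 24 h compound exposure at 37 C of a human lymphoblastoid line, 2500 cells/well. AC50 values derived by standard Hill fitting of qHTS concentration-response data.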

[2] = Cell Viability - LYMP2-006 (AID 978); also: series mostly up to about 92 µM; % is scaled to controls: 0 for no effect and ±100 for the full control effect; nearly all actives have a fitted effect of over 60% in size
Method in brief: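 Cells are seeded at 2500 per well and rested 5 hr at 37 C. Compounds are added across a concentration series for 24 hr at 37 C, after which ATP is quantified by luciferase luminescence.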

[3] = Cell Viability - LYMP2-007 (AID 979);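 also: cells exposed to compound for 24 h before reading; 0% = DMSO only and the negative end = 92 µM tetraoctylammonium bromide; nearly all actives have a fitted effect of over 60% in size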
Method in brief: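 Human lymphoblastoid LYMP2-007 cells (2500/well) preincubated 5 h at 37 C, then treated 24 h at 37 C in complete medium. Viability by CellTiter-Glo ATP luminescence after 30 min at room temperature; AC50 from Hill fits.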

[4] = Cell Viability - LYMP2-008 (AID 980); also: % is scaled to controls: 0 for no effect and ±100 for the full control effect; nearly all actives have a fitted effect of over 60% in size
Method in brief: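 LYMP2-008 lymphoblastoid cells (2500/well) plated 5 h, then treated 24 h at 37 C in complete medium. Viability read as intracellular ATP by CellTiter-Glo luminescence after 30 min at room temperature; AC50 from Hill fits.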

[5] = Cell Viability - LYMP2-010 (AID 981); also: % is scaled to controls: 0 for no effect and ±100 for the full control effect; nearly all actives have a fitted effect of over 55% in size
Method in brief: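 Human lymphoblastoid LYMP2-010 cells (2500/well) treated 24 h at 37 C in complete medium; viability read as intracellular ATP by CellTiter-Glo luminescence. AC50 from Hill fits of concentration-response data; tetraoctylammonium bromide positive control.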

[6] = Cell Viability - LYMP2-012 (AID 982);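 also: cellular ATP by luciferase luminescence where a drop means cytotoxicity; cells exposed to compound for one day before reading; 0% = DMSO only and full loss = 92 µM tetraoctylammonium bromide; nearly all actives have a fitted effect of over 55% in size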
[7] = Cell Viability - LYMP2-014 (AID 983);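 also: series mostly up to about 92 µM; plate controls were DMSO only for no effect and 92 µM tetraoctylammonium bromide for full effect; nearly all actives have a fitted effect of over 50% in size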
Method in brief: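 LYMP2-014 human lymphoblastoid cells, 2500/well, treated 24 h at 37 C in complete medium; viability by CellTiter-Glo ATP luminescence after 30 min at room temperature. AC50 from Hill fits of qHTS concentration-response; tetraoctylammonium bromide positive control.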

[8] = Cell Viability - LYMP2-016 (AID 984); also: % is scaled to controls: 0 for no effect and ±100 for the full control effect; nearly all actives have a fitted effect of over 55% in size
Method in brief: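 Cells were seeded at 2500 per well and rested 5 hr before a 24 hr compound exposure at 37 C. Viability was then gauged as cellular ATP by luciferase luminescence, with AC50 values fitted to the Hill equation.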

[9] = Cell Viability - LYMP2-018 (AID 985);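 also: plate controls were DMSO only for no effect and tetraoctylammonium bromide at 92 µM for full effect; nearly all actives have a fitted effect of over 50% in size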
Method in brief: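 Human lymphoblastoid LYMP2-018 cells, 2500/well, settled 5 hr at 37 C then exposed to compound 24 hr at 37 C; intracellular ATP measured by CellTiter-Glo luminescence. AC50 from Hill-equation concentration-response fits.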

[10] = Cell Viability - LYMP2-020 (AID 986);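 also: series mostly up to about 92 µM; plate controls were DMSO only for no effect and tetraoctylammonium bromide at 92 µM for full effect; nearly all actives have a fitted effect of over 55% in size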
Method in brief: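 Human lymphoblastoid LYMP2-020 cells (2500/well) preincubated 5 h at 37 C, then treated 24 h at 37 C. Viability measured as intracellular ATP by CellTiter-Glo luminescence after 30 min at room temperature; AC50 from Hill fits.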

[11] = Cell Viability - LYMP2-022 (AID 987)
Method in brief: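 LYMP2-022 lymphoblastoid cells (2500/well, complete medium) were treated with compounds for 24 hours at 37 C; intracellular ATP was then read by CellTiter-Glo luminescence after 30 min at room temperature. AC50 values were derived from Hill-equation fits.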

[12] = Cell Viability - LYMP2-024 (AID 988);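 also: plate controls were DMSO only for no effect and 92 µM tetraoctylammonium bromide for full effect; nearly all actives have a fitted effect of over 60% in size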
Method in brief: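 Human lymphoblastoid LYMP2-024 cells (2500/well) rested 5 hr, then treated with compound for 24 hr at 37 C in complete medium. Viability was measured as intracellular ATP by CellTiter-Glo luminescence. AC50 values came from Hill-equation fits.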

[13] = Cell Viability - LYMP2-026 (AID 989); also: % is scaled to controls: 0 for no effect and ±100 for the full control effect; nearly all actives have a fitted effect of over 50% in size
Method in brief: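 Human lymphoblastoid LYMP2-026 cells, 2500/well, exposed to compound 24 h at 37 C in complete medium. Viability as intracellular ATP by CellTiter-Glo luminescence; AC50 from Hill fits of qHTS concentration-response.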

[14] = Cell Viability - LYMP1-002 - Assay at 24 hr (AID 993); also: % is scaled to controls: 0 for no effect and ±100 for the full control effect
Method in brief: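 Human lymphoblastoid LYMP1-002 cells (2500/well) treated 24 h at 37 °C; viability as intracellular ATP by CellTiter-Glo luminescence. Tetraoctylammonium bromide as positive control; AC50 from Hill-equation fits of qHTS concentration-response.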

[15] = Cell Viability - LYMP1-002 - Assay at 40 hr (AID 994)
Method in brief: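 LYMP1-002 human lymphoblastoid cells (2500/well, complete medium) were treated with compounds for 40 hr at 37 C. Intracellular ATP was measured by CellTiter-Glo luminescence, and AC50 values came from Hill-equation fits of concentration-response data; tetraoctylammonium bromide was the positive control.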

[16] = qHTS Assay for Identification of Small Molecule Inducers of Hypoxia Response (AID 2120; active = well fitted curve in the direction sought with a large enough effect in the signal ratio, with a control signal flat, not every such curve was filed as active; the % refers to the signal ratio; also: 0% is about no effect)
Method in brief: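 HRE-bla ME-180 cells in Opti-MEM with 0.5% dialyzed FBS, pre-plated 4-5 h, then compound titration for 17 h at 37 degrees Celsius. CCF4 loaded 2.5 h at room temperature; 460/530 nm ratio gave %Activity and AC50 for induction.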

[17] = target: Bile acid receptor (Homo sapiens) (UniProt Q96RI1); assay: qHTS assay for small molecule agonists of farnesoid X receptor signaling (AID 588527; calls by dose curve;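 also: series mostly up to about 77 µM; 0% = vehicle basal and 100% = reference agonist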); conditions: HEK293T FXR-UAS-bla, beta-lactamase ratio, 16 h; stronger effect = higher value
Sequence of Bile acid receptor (Homo sapiens) (Q96RI1 whole entry, looked up): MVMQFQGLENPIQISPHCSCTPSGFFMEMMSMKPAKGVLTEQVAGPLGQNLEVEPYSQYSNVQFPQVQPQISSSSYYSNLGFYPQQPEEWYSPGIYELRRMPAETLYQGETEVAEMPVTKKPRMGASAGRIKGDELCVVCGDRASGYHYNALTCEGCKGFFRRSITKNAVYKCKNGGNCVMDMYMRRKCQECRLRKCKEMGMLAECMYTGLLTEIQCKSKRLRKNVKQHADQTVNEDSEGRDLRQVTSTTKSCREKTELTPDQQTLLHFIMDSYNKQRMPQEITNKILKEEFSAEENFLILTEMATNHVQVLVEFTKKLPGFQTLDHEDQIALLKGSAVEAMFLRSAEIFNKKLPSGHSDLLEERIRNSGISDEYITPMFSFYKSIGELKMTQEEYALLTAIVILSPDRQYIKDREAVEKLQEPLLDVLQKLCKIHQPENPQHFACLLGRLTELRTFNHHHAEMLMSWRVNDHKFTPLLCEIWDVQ
Method in brief: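 Quantitative HTS used FXR-UAS-bla HEK293T cells with 16 h compound incubation at 37 C. EC50 values came from concentration-response curves normalized to chenodeoxycholic acid.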

[18] = target: Glucocorticoid receptor (Homo sapiens) (UniProt P04150); assay: qHTS assay for small molecule agonists of glucocorticoid receptor signaling (AID 588532; active = well fitted curve in the direction sought with a large enough effect in the signal ratio, with a control signal flat; the % refers to the signal ratio;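 also: 100% = dexamethasone at 0.1 µM and 0% = DMSO only wells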); conditions: HeLa MMTV-bla, beta-lactamase ratio, agonist, 18 h; stronger effect = higher value; percent of dexamethasone control, DMSO zero
Sequence of Glucocorticoid receptor (Homo sapiens) (P04150 whole entry, looked up): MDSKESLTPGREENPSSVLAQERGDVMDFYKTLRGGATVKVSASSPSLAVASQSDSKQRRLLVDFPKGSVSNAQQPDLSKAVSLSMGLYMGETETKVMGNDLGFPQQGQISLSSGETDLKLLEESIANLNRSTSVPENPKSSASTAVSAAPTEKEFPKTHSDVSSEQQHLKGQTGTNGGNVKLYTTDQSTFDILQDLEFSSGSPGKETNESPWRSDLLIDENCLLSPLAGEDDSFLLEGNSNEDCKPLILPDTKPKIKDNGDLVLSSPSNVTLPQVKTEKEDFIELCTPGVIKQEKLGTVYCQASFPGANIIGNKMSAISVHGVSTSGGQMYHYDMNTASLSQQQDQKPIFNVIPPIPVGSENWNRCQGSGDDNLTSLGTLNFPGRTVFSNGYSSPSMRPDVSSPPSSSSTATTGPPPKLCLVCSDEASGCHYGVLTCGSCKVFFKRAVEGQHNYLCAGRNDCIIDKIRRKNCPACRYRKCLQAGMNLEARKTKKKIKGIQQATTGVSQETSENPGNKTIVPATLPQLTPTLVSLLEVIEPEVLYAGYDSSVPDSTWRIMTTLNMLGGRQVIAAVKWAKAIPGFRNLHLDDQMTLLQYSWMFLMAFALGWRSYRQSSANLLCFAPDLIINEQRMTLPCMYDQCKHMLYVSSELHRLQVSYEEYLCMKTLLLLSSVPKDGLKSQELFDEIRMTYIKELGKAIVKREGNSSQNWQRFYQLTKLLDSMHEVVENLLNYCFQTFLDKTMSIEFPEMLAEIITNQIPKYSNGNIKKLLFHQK
Method in brief: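 Titration series, up to 92 uM, applied to GRE-bla HeLa cells for 18 h at 37 C. Detection by CCF4 FRET substrate after 2 h at RT.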

[19] = target: Glucocorticoid receptor (Homo sapiens) (UniProt P04150); assay: qHTS assay for small molecule antagonists of glucocorticoid receptor signaling (AID 588533; active = well fitted inhibition curve with a large enough effect in the signal ratio, with a control signal flat, not every such curve was filed as active; the % refers to the signal ratio;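 also: cells stimulated with 2 nM dexamethasone as agonist; % is scaled to controls: 0 for no effect and ±100 for the full control effect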)
Method in brief: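 Antagonist-mode qHTS: compound titrations added to GRE-bla HeLa cells, then dexamethasone 2 nM final; 18 h, 37 C. CCF4 FRET fluorescence normalized to dexamethasone and DMSO; IC50 from Hill fit.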

[20] = target: Peroxisome proliferator-activated receptor delta (Homo sapiens) (UniProt Q03181); assay: qHTS assay for small molecule agonists of peroxisome proliferator-activated receptor delta signaling (AID 588534; calls by dose curve;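 also: 0% = DMSO basal wells and 100% = positive control agonist at 10 µM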)
Sequence of Peroxisome proliferator-activated receptor delta (Homo sapiens) (Q03181 whole entry, looked up): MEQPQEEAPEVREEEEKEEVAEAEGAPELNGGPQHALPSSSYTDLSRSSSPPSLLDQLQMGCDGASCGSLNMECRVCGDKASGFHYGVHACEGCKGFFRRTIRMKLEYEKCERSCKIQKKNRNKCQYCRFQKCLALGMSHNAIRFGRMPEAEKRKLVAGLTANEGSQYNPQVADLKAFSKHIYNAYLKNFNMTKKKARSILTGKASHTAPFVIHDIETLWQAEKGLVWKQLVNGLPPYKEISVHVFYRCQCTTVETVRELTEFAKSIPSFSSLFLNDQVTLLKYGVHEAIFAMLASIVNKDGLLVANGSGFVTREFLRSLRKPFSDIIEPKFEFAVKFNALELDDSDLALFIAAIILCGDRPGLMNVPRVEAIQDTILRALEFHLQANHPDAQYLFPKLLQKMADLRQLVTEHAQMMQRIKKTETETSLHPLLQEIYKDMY
Method in brief: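 Cells carrying a PPAR-delta beta-lactamase reporter were treated with compounds for 18 h at 37 °C in agonist mode. CCF4 fluorescence was read after 2 h; EC50 and efficacy from Hill fits.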

[21] = qHTS assay for small molecule antagonists of peroxisome proliferator-activated receptor delta signaling (AID 588535; active = well fitted inhibition curve with a large enough effect in the signal ratio, with a control signal flat, not every such curve was filed as active; the % refers to the signal ratio;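 as to max response: cells co-treated with a PPAR-delta agonist as stimulator during compound exposure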); conditions: HEK293T PPARd-UAS-bla, beta-lactamase FRET ratio, 18 h; 460 nm channel
Method in brief: (§1)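 Reporter: UAS-bla under PPAR-delta response element, HEK293T host. Medium: 2% charcoal/dextran FBS. Dosing: titration, 18 hrs, 37 C. Detection: CCF4, 2 hrs RT, 405 ex/460 and 530 em.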

[22] = target: Peroxisome proliferator-activated receptor delta (Homo sapiens) (UniProt Q03181); assay: as above
Method in brief: as §1

[23] = target: Peroxisome proliferator-activated receptor gamma (Homo sapiens) (UniProt P37231); assay: qHTS assay for small molecule agonists of peroxisome proliferator-activated receptor gamma signaling (AID 588536; active = well fitted curve in the direction sought with a large enough effect in the signal ratio, with a control signal flat, not every such curve was filed as active; the % refers to the signal ratio;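 also: 0% = DMSO basal wells and 100% = rosiglitazone at 2 µM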)
Sequence of Peroxisome proliferator-activated receptor gamma (Homo sapiens) (P37231 whole entry, looked up): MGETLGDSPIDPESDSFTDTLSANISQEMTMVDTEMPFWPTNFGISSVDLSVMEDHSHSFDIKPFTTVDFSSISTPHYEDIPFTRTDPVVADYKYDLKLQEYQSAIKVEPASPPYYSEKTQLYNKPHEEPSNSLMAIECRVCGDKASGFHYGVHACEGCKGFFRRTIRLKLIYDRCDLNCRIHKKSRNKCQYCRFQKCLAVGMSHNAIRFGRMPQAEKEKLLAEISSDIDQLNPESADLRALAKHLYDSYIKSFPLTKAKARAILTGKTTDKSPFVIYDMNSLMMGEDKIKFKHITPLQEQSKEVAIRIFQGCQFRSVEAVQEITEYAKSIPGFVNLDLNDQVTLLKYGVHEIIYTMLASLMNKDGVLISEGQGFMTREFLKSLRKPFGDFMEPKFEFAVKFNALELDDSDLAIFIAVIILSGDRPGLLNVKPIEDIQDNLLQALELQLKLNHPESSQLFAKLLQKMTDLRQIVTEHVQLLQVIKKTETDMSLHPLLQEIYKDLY
Method in brief: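 HEK293 UAS-bla reporter line, 1% charcoal/dextran FBS; titration, 16 h, 37 C; CCF4 loading 2 h RT; fluorescence 460/530 nm. Normalized to rosiglitazone 2 uM = 100%, DMSO = 0%.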

Clc1cc(Cl)c(-c2cc(Cl)c(Cl)cc2Cl)cc1Cl
34.2% and 61.4%: max response [21]
inactive: Potency [1] | Potency [2] | Potency [3] | Potency [4] | Potency [5] | Potency [6] | Potency [7] | Potency [8] | Potency [9] | Potency [10] | Potency [11] | Potency [12] | Potency [13] | Potency [14] | Potency [15] | outcome [16] | activation [17] 4.83% | activation [18] 0.333% and 5.15% | Potency [19] | outcome [20] | Potency [22] | outcome [23]
